Data from PubChem BioAssay (Tox21).
Records with an inconclusive call do not appear. Entries that show only a call come without a potency. A structure can be active in one record and inactive in another. The source made the active and inactive calls. Calls come from the whole dose curve.

experiment: p53 small molecule agonists, cell-based qHTS assay with rat liver microsomes (AID 1963578); settings: HCT-116 p53RE-bla, beta-lactamase ratio, 16 h; series mostly up to 66 µM; activation: at the top concentration
Summary of the method: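 p53RE-bla cells were exposed to compounds together with rat liver microsomes (0.5 mg/mL final) and NADPH (0.5 mg/mL final) for 16 h at 37 C, then read by LiveBLAzer beta-lactamase fluorescence after 2 h at room temperature.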

| SMILES | Potency | activation |
| --- | --- | --- |
| CCC(C)OC(=O)c1ccc(O)cc1 (stereo not given) | inactive | – |
| O=c1n(CC2CO2)c(=O)n(CC2CO2)c(=O)n1CC1CO1 (stereo not given) | inactive | – |
| COc1ccc2c(c1)c(CC(=O)O)c(C)n2C(=O)c1ccc(Cl)cc1 | inactive | – |
| Oc1c(Cl)cc(Cl)c(Cl)c1Cc1c(O)c(Cl)cc(Cl)c1Cl | inactive | – |
| NC(=O)c1ncn([C@@H]2O[C@H](CO)[C@@H](O)[C@H]2O)n1 | inactive | – |
| CC(=O)OCC(=O)[C@@]12N=C(C)O[C@@H]1C[C@H]1[C@@H]3CCC4=CC(=O)C=C[C@]4(C)[C@H]3[C@@H](O)C[C@@]12C | inactive | – |
| CCCCC(CC)COC(=O)C(C#N)=C(c1ccccc1)c1ccccc1 (stereo not given) | inactive | – |
| OC1CCCCC1 | inactive | – |
| Cc1cc(=O)[nH]c(=S)[nH]1 | inactive | – |
| O=c1c(O)c(-c2ccc(O)cc2)oc2cc(O)cc(O)c12 | inactive | – |
| COCCOCCOC | inactive | – |
| C=C(C)C(=O)OCCCCCC | inactive | – |
| C=C(C)C1CC=C(C)C(OC(C)=O)C1 (stereo not given) | inactive | – |
| Nc1ncn([C@@H]2O[C@H](CO)[C@@H](O)[C@H]2O)c(=O)n1 | inactive | – |
| C=C1C2CCC(C2)C1(C)C (stereo not given) | inactive | – |
| COCc1c(C(C)C)nc(C(C)C)c(/C=C/[C@@H](O)C[C@@H](O)CC(=O)O)c1-c1ccc(F)cc1 | inactive | – |
| CC(=O)Nc1ccc(C(=O)CCl)cc1 | inactive | – |
| C=CC(C)(CCC=C(C)C)OC(C)=O (stereo not given) | inactive | – |
| C[C@]12C[C@H](O)[C@H]3[C@@H](CCC4=CC(=O)CC[C@@]43C)[C@@H]1CC[C@@H]2C(=O)CO | inactive | – |
| CCCCCCCC(=O)OC | inactive | – |

| SMILES | Potency | activation |
| --- | --- | --- |
| O=C(Cl)c1c(Cl)c(Cl)c(C(=O)Cl)c(Cl)c1Cl | inactive | – |
| OC(Cn1cncn1)(Cn1cncn1)c1ccc(F)cc1F | inactive | – |
| COC(=O)CCCCC(=O)OC | inactive | – |
| C[C@]12CC[C@@H]3c4ccc(O)cc4CC[C@H]3[C@@H]1CC[C@H]2O | inactive | – |
| CCCN(CCC)C(=O)SCC | inactive | – |
| C=C(C#N)C(=O)OCC | inactive | – |
| C[Si]1(C)O[Si](C)(C)O[Si](C)(C)O[Si](C)(C)O1 | inactive | – |
| CC(=O)Nc1nnc(S(N)(=O)=O)s1 | inactive | – |
| O=[Se](O)O | – | -2.76% (inactive) |
| CCCCCCCCCCC(CO)CCCCCCCC (stereo not given) | inactive | – |
| C#C[C@]1(O)CC[C@H]2[C@@H]3CCC4=Cc5oncc5C[C@]4(C)[C@H]3CC[C@@]21C | inactive | – |
| COC(C)COC(C)COC(C)CO (stereo not given) | inactive | – |
| Brc1ccc(Oc2ccc(Br)cc2)cc1 | inactive | – |
| O=C1CCCCCCCCCCCN1 | inactive | – |
| O=C(c1ccc(O)cc1)c1ccc(O)cc1O | – | 1.66% (inactive) |
| CCCC(O)C(CC)CO (stereo not given) | inactive | – |
| CC(=O)Oc1ccc(C(c2ccc(OC(C)=O)cc2)c2ccccn2)cc1 | inactive | – |
| CC1COC(=O)O1 (stereo not given) | inactive | – |
| CC(=O)O[C@]1(C(C)=O)CC[C@H]2[C@@H]3C=C(Cl)C4=CC(=O)CC[C@]4(C)[C@H]3CC[C@@]21C | inactive | – |
| O=C(CC(C(=O)OC1CCCCC1)S(=O)(=O)O)OC1CCCCC1 (stereo not given) | inactive | – |

experiment: p53 small molecule agonists, cell-based qHTS assay with human liver microsomes: qHTS cell viability counter screen (AID 1963579); settings: p53RE-bla HCT-116 viability, ATP luminescence, 16 h, HLM; series mostly up to 66 µM; activity change, negative = cytotoxicity: at the top concentration; note: nearly all actives have a fitted effect of over 45% in size; note: potency is the fitted concentration of half-maximal effect
Summary of the method: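 p53RE-bla cells (4,000/well) were pre-incubated 5 h at 37 C, then given compounds in DMSO plus human liver microsomes (0.5 mg/mL final) and NADPH (0.5 mg/mL final) for 16 h at 37 C. Viability was read by CellTiter-Glo luminescence.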

| SMILES | Potency | activity change, negative = cytotoxicity |
| --- | --- | --- |
| CCC(C)OC(=O)c1ccc(O)cc1 (stereo not given) | inactive | – |
| O=c1n(CC2CO2)c(=O)n(CC2CO2)c(=O)n1CC1CO1 (stereo not given) | inactive | – |
| COc1ccc2c(c1)c(CC(=O)O)c(C)n2C(=O)c1ccc(Cl)cc1 | inactive | – |
| Oc1c(Cl)cc(Cl)c(Cl)c1Cc1c(O)c(Cl)cc(Cl)c1Cl | 36.3 µM (active) and inactive | – |
| NC(=O)c1ncn([C@@H]2O[C@H](CO)[C@@H](O)[C@H]2O)n1 | inactive | – |
| CC(=O)OCC(=O)[C@@]12N=C(C)O[C@@H]1C[C@H]1[C@@H]3CCC4=CC(=O)C=C[C@]4(C)[C@H]3[C@@H](O)C[C@@]12C | inactive | – |
| CCCCC(CC)COC(=O)C(C#N)=C(c1ccccc1)c1ccccc1 (stereo not given) | inactive | – |
| OC1CCCCC1 | inactive | – |
| Cc1cc(=O)[nH]c(=S)[nH]1 | inactive | – |
| O=c1c(O)c(-c2ccc(O)cc2)oc2cc(O)cc(O)c12 | inactive | – |
| COCCOCCOC | inactive | – |
| C=C(C)C(=O)OCCCCCC | inactive | – |
| C=C(C)C1CC=C(C)C(OC(C)=O)C1 (stereo not given) | inactive | – |
| Nc1ncn([C@@H]2O[C@H](CO)[C@@H](O)[C@H]2O)c(=O)n1 | – | -1.61% (inactive) |
| C=C1C2CCC(C2)C1(C)C (stereo not given) | inactive | – |
| COCc1c(C(C)C)nc(C(C)C)c(/C=C/[C@@H](O)C[C@@H](O)CC(=O)O)c1-c1ccc(F)cc1 | inactive | – |
| CC(=O)Nc1ccc(C(=O)CCl)cc1 | inactive | – |
| C=CC(C)(CCC=C(C)C)OC(C)=O (stereo not given) | inactive | – |
| C[C@]12C[C@H](O)[C@H]3[C@@H](CCC4=CC(=O)CC[C@@]43C)[C@@H]1CC[C@@H]2C(=O)CO | inactive | – |
| CCCCCCCC(=O)OC | inactive | – |

| SMILES | Potency | activity change, negative = cytotoxicity |
| --- | --- | --- |
| O=C(Cl)c1c(Cl)c(Cl)c(C(=O)Cl)c(Cl)c1Cl | inactive | – |
| OC(Cn1cncn1)(Cn1cncn1)c1ccc(F)cc1F | inactive | – |
| COC(=O)CCCCC(=O)OC | inactive | – |
| C[C@]12CC[C@@H]3c4ccc(O)cc4CC[C@H]3[C@@H]1CC[C@H]2O | inactive | – |
| CCCN(CCC)C(=O)SCC | inactive | – |
| C=C(C#N)C(=O)OCC | inactive | – |
| C[Si]1(C)O[Si](C)(C)O[Si](C)(C)O[Si](C)(C)O1 | inactive | – |
| CC(=O)Nc1nnc(S(N)(=O)=O)s1 | inactive | – |
| O=[Se](O)O | – | -2.48% [at 13.5 µM] (inactive) |
| CCCCCCCCCCC(CO)CCCCCCCC (stereo not given) | inactive | – |
| C#C[C@]1(O)CC[C@H]2[C@@H]3CCC4=Cc5oncc5C[C@]4(C)[C@H]3CC[C@@]21C | inactive | – |
| COC(C)COC(C)COC(C)CO (stereo not given) | inactive | – |
| Brc1ccc(Oc2ccc(Br)cc2)cc1 | inactive | – |
| O=C1CCCCCCCCCCCN1 | inactive | – |
| O=C(c1ccc(O)cc1)c1ccc(O)cc1O | inactive | – |
| CCCC(O)C(CC)CO (stereo not given) | inactive | – |
| CC(=O)Oc1ccc(C(c2ccc(OC(C)=O)cc2)c2ccccn2)cc1 | – | -24.4% [at 30.3 µM] (inactive) |
| CC1COC(=O)O1 (stereo not given) | inactive | – |
| CC(=O)O[C@]1(C(C)=O)CC[C@H]2[C@@H]3C=C(Cl)C4=CC(=O)CC[C@]4(C)[C@H]3CC[C@@]21C | inactive | – |
| O=C(CC(C(=O)OC1CCCCC1)S(=O)(=O)O)OC1CCCCC1 (stereo not given) | inactive | – |
